Unmarked numbers belong to inactive results. Inconclusive results are not listed. Calls of active or inactive are those of the source. Unless noted, calls come from the whole dose curve; as a rule, active = well fitted curve in either direction with a large enough effect (not every such curve was filed as active); inconclusive = small, poorly fitted or top-dose-only effect, or another doubt; inactive = flat fitted curve, though single readings scatter. Residues, ends and D or L forms follow the SMILES beside them.
How the values were obtained:
[1] = target: Lysosomal acid glucosylceramidase (Homo sapiens) (UniProt P04062); experiment: Glucocerebrosidase-p2 (AID 348; in the data active = potency below about 10 µM; note: potency is the fitted concentration of half-maximal effect); details: purified GBA, blue fluorogenic substrate, 40 min
Procedure, shortened: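 Compounds titrated from 0.6 nM upwards against 0.2 nM enzyme in pH 5.9 citric acid/KH2PO4, taurocholate, tween-20; blue fluorogenic substrate 80 uM, 40 min room temperature, stopped and read Ex 365/Em 440 for AC50.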

[2] = AP1 Signaling Pathway (AID 357); details: ME-180 AP-1-bla reporter, EGF-induced, beta-lactamase ratio, 5 h; at 7.69 µM (top of the series) unless noted;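 note: ME-180 reporter cells stimulated with EGF at its EC50 level; % is set by controls: 0 for no effect and ±100 for the full control effect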
Procedure, shortened: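 AP-1-bla ME-180 cells, Opti-MEM + 0.5% dialyzed FBS, plated overnight 37 °C. Cpd titration + EC50 EGF, 5 h 37 °C. CCF4 2.5 h RT; ex 405, em 460/530 ratio → %activity, AC50.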

[3] = target: Cytochrome P450 1A2 (Homo sapiens) (UniProt P05177); experiment: p450-cyp1a2 (AID 410; calls by dose curve; note: potency is the fitted concentration of half-maximal effect;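 for activity change, negative = inhibition: -100% = full effect of reference inhibitor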); details: recombinant CYP1A2, luciferin-ME demethylation, luminescence; series mostly up to 11.4 µM
Procedure, shortened: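 20nM CYP1A2 with 100uM Luciferin-ME (at Km) in 100mM KPO4; compound preincubated 10 min, NADPH regeneration added, 60 min at room temperature. Luciferin quantified by luminescence after detection reagent; normalized to 57 uM furafylline.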

[4] = NFAT Signaling Pathway (AID 444); details: Jurkat NFAT-bla M1, carbachol, beta-lactamase ratio, 5 h; at 7.69 µM (top of the series) unless noted;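 note: carbachol stimulus at about its EC50 of 1 µM final; % is set by controls: 0 for no effect and ±100 for the full control effect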
Procedure, shortened: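 Read-out: CCF4 FRET ratio (460 nm/530 nm) after 1 h RT dye loading, used for %activity and AC50 from titration series. Cells: Jurkat NFAT-β-lactamase/M1 line, treated with compound plus 1 uM carbachol for 5 h, 37 °C.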

[5] = Stat Signaling Pathway (AID 446); details: ME-180 (cervical carcinoma) SIE beta-lactamase reporter, IL-6 stimulated, 5 h; at 7.69 µM (top of the series) unless noted;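 note: ME-180 cervical cancer cells given 40 pM IL-6 alongside compound; SIE-controlled beta-lactamase reporter measured as 460/530 nm FRET emission ratio; % is set by controls: 0 for no effect and ±100 for the full control effect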
Procedure, shortened: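 IL-6/STAT signaling read in ME-180 cells via an SIE beta-lactamase reporter. Stimulus was 40 pM IL-6 (its AC50) for 5 hrs, so both activation and inhibition register.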

[6] = target: Glucocorticoid receptor (Homo sapiens) (UniProt P04150); experiment: GR-GFP Redistribution (AID 450;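 active = compounds whose dose series gives a full or clear partial fitted curve of increased nuclear translocation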; note: potency is the fitted concentration of half-maximal effect); details: U2OS GR-GFP nuclear translocation, laser cytometry, 2 h
[7] = target: Glucocorticoid receptor (Homo sapiens) (UniProt P04150); experiment: GR-EFC Redistribution (AID 451; calls by dose curve; note: potency is the fitted concentration of half-maximal effect); details: CHO-K1 GR-EFC translocation, beta-gal luminescence, 2 h
Procedure, shortened: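 Translocation of GR-ED fusion to nuclear EA restores b-gal, read by luminescence after 1 h room-temperature detection. Engineered CHO-K1 biosensor cells, 1,000/well, exposed 2 h at 37 C to titrations up to 46 uM final.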

[8] = target: Mitogen-activated protein kinase 10 (Mus musculus) (UniProt Q61831); experiment: JNK3 AlphaScreen Assay (AID 530); details: JNK3 lysate, c-Jun phosphorylation; series mostly up to 11.4 µM;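 note: kinase came from lysate of stimulated human HepG2 cells; signal reports phosphorylation of biotinylated GST-cJun 1-79 at Ser73 with 10 µM ATP; % is set by controls: 0 for no effect and ±100 for the full control effect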
Procedure, shortened: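 Compound titrations were preincubated 15 minutes at room temperature with substrate, antibody and pre-activated JNK3-containing HepG2 lysate. Reactions were started with 10 uM ATP and stopped with EDTA-containing bead buffer for AlphaScreen detection.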

[9] = target: 3',5'-cyclic-AMP phosphodiesterase 4B (Homo sapiens) (UniProt Q07343); experiment: qHTS Assay for Inhibitors of PDE-IV (AID 607; active = well fitted activation curve with a large enough effect in the main read-out, with a control signal flat, not every such curve was filed as active; note: % of control where 0% means no effect); details: HEK293 ACTOne CNG channel cells, membrane potential fluorescence; series mostly up to 22.9 µM
Procedure, shortened: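 Live HEK293 cells with a modified cyclic nucleotide-gated (CNG) channel report intracellular cAMP via membrane-potential dye fluorescence (ex 535/em 590 nm). Endogenous PDE-IV was targeted. Compounds were tested at up to 22.9 uM final; RO 20-1724 100 uM served as control.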

Sequence of Cytochrome P450 1A2 (Homo sapiens) (P05177 whole entry, looked up): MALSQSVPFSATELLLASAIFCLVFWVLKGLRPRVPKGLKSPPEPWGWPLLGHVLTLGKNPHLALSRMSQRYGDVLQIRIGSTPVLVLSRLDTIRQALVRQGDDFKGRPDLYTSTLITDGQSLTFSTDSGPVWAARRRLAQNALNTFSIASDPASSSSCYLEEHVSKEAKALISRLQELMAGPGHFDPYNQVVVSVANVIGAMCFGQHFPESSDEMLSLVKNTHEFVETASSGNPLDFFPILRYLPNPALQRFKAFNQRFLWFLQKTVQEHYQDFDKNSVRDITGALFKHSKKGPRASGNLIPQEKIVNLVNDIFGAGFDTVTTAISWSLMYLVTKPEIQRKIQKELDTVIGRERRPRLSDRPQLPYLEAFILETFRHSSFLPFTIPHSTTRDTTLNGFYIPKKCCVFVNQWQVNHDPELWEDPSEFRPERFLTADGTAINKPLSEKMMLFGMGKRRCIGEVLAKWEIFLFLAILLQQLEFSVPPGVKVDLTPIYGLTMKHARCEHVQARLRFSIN
Sequence of 3',5'-cyclic-AMP phosphodiesterase 4B (Homo sapiens) (Q07343 whole entry, looked up): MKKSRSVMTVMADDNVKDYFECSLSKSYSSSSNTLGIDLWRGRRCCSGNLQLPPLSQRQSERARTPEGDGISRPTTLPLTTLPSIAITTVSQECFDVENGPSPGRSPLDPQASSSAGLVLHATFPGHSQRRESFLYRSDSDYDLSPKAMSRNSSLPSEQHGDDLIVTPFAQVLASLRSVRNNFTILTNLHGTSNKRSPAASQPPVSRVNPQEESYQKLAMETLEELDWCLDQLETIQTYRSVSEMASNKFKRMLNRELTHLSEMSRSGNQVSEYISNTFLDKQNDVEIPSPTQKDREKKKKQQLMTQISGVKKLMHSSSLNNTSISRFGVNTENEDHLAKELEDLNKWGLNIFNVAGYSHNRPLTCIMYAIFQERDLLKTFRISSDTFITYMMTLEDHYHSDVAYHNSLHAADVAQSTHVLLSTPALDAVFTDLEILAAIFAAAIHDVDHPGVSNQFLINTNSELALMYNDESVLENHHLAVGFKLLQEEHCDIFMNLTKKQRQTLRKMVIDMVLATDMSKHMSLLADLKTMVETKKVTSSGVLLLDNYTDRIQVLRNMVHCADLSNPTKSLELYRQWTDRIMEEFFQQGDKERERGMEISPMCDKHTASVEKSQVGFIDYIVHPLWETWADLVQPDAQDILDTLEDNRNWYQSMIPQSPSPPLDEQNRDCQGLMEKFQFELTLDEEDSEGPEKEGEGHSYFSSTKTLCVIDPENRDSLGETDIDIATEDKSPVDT
Sequence of Glucocorticoid receptor (Homo sapiens) (P04150 whole entry, looked up, the tested form may be a part): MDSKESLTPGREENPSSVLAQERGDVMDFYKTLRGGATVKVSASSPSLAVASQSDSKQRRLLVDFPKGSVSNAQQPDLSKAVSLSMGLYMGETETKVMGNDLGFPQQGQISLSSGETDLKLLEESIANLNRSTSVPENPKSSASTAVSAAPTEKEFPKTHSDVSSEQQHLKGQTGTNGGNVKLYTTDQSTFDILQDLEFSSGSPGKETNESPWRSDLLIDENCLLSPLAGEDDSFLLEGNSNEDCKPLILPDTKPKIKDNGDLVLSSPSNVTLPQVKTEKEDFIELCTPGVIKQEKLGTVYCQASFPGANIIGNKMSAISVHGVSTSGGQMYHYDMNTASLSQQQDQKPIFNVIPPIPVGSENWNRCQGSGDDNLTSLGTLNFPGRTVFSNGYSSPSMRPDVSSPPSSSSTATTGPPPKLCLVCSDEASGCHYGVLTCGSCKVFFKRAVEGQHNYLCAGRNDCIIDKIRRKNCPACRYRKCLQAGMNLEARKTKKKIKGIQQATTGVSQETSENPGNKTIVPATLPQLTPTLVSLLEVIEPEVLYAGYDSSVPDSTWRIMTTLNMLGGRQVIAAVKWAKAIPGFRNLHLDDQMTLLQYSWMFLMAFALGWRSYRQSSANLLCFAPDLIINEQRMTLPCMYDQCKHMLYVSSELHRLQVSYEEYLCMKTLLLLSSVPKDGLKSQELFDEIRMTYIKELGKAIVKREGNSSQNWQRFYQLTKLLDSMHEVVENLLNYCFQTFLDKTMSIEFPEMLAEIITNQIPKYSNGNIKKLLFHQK
Sequence of Lysosomal acid glucosylceramidase (Homo sapiens) (P04062 whole entry, looked up): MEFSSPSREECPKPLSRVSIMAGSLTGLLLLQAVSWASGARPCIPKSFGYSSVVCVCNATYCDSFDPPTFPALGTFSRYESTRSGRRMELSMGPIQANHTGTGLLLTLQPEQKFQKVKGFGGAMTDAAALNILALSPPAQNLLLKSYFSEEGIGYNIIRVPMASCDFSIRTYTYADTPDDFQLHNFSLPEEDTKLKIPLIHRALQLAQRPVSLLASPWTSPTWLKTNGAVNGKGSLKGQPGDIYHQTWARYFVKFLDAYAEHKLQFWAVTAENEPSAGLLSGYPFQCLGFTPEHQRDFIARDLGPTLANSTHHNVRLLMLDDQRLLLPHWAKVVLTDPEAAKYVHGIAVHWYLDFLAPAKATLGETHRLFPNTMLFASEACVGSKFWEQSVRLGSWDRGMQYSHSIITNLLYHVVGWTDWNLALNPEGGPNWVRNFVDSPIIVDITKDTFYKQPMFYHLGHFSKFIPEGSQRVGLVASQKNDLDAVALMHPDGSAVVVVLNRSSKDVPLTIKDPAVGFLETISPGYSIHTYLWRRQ

SMILES | Potency [1] [µM] | activity change, negative = inhibition [2] [%] | Potency [3] | activity change, negative = inhibition [4] [%] | activity, negative = inhibition [5] [%] | Potency [6] [µM] | Potency [7] [µM] | Potency [8] | Potency [9] | activity change, negative = inhibition [3]
O=C(N/N=C\c1ccc2c(c1)CCC2)c1ccccc1O | > 11.4 | -5.97 | 2 µM (active) | 20.6 | -2.26 | > 46 | > 9.22 | inactive | inactive | –
N/C(CC/C(N)=N/O)=N\O | > 11.4 | -3.76 | inactive | 7.17 | -0.993 | > 46 | > 9.22 | inactive | inactive | –
O=[N+]([O-])c1ccc(NN=C2c3ccccc3Cc3ccccc32)c([N+](=O)[O-])c1 | > 11.4 | 26.1 | 0.794 µM (active) | -1.66 | 19.7 | > 46 | > 9.22 | inactive | inactive | –
Cc1cc(N2CCN(C)CC2)n2nc(-c3ccc(Cl)cc3)nc2n1 | > 11.4 | -1.96 | inactive | 13.2 | 4.28 | > 46 | > 9.22 | inactive | inactive | –
N#CC(CC(=O)O)=C(c1ccccc1)c1ccccc1 | > 11.4 | 6.62 | – | -1.1 | 1.35 | > 46 | > 9.22 | inactive | inactive | -14.5% [at 2.29 µM]
O=C(O)c1ccccc1C1c2ccccc2Oc2ccccc21 | > 11.4 | 2.36 | – | 4.13 | 0.279 | > 46 | > 9.22 | inactive | inactive | -20.4% [at 2.29 µM]
O=C(O)c1ccccc1-c1ccccc1C(=O)Nc1ccc2c(c1)Cc1ccccc1-2 | > 11.4 | 6.9 | – | -20.4 | -24.1 | > 46 | > 9.22 | inactive | inactive | -7.1% [at 2.29 µM]
C[N+](C)(C)c1ccc([C@H](N)C(=O)O)cc1 | > 11.4 | -0.163 | inactive | -21.6 | 0.0481 | > 46 | > 9.22 | inactive | inactive | –
O=C(O)CCCSc1ccccc1 | > 11.4 | -2.81 | inactive | -1.05 | 4.11 | > 46 | > 9.22 | inactive | inactive | –
NS(=O)(=O)c1cc2c(cc1Cl)=NC(CCC(=O)O)=NS=2(=O)O | > 11.4 | -7.99 | inactive | 7.52 | 10.8 | > 46 | > 9.22 | inactive | inactive | –
CN1CCCN(C)C1c1cc([N+](=O)[O-])ccc1O | > 11.4 | 7.56 | inactive | -23.2 | -0.988 | > 46 | > 9.22 | inactive | inactive | –
O=[N+]([O-])c1ccc2ncccc2c1CCc1c([N+](=O)[O-])ccc2ncccc12 | > 11.4 | 1.48 | 3.16 µM (active) | 17.8 | 5.88 | > 46 | > 9.22 | inactive | inactive | –
N[C@@](CC(=O)O)(Cc1ccccc1)C(=O)O | > 11.4 | -6.1 | – | 0.819 | 6.06 | > 46 | > 9.22 | inactive | inactive | -13.4% [at 2.29 µM]
NCC(=O)N[C@H](CO)C(=O)O (HELM PEPTIDE1{G.[dS]}$$$$V2.0) | > 11.4 | 12.3 | inactive | -7.28 | 10.1 | > 46 | > 9.22 | inactive | inactive | –
Nc1[nH]c(=O)nc2c1ncn2[C@H]1O[C@@H](CO)[C@@H](O)[C@@H]1O | > 11.4 | -9.66 | inactive | 15.7 | 17.5 | > 46 | > 9.22 | inactive | inactive | –
O=C(O)c1c[nH]c2cc(OCc3ccccc3)ccc2c1=O | > 11.4 | -8.18 | inactive | 5.14 | -8.65 | > 46 | > 9.22 | inactive | inactive | –
